# Results filed as inconclusive are left out. Where a structure was tested more than once in an assay, its records may differ in their call. Active and inactive are the calls of the source. Rule for the calls: active = hit-call score of the fitted dose curve at least 0.9, where 1 is the maximum; inconclusive = response in the unintended direction; inactive = score below 0.9.
# Test system: zebrafish Estrogen Receptor (ESR2A), gene 317734
# Test: ATG_zfER2a_XSP1: Attagene TRANS-FACTORIAL Multi-Species (XSP1) HepG2 Assay for zebrafish Estrogen Receptor (ESR2A) (AID 2283778)
# Method: ATG_XSP1_multi-species_TRANS is a cell-based, multiplexed assay created by modifying the existing Attagene TRANS-FACTORIAL system to include a panel of nuclear receptors from some or all the following species: human (Homo sapiens), mouse (Mus musculus), frog (Xenopus laevis), zebrafish (Danio rerio), chicken (Gallus gallus), and turtle (Chrysemys picta). The […] format uses HepG2, a human liver cell line, with measurements taken at 24 hours after chemical dosing in a 24-well plate. Xsp1 included 3 nM 6-alpha-fluorotestosterone to partially stimulate the androgen receptor.ATG_zfER2a_XSP1 is one of 29 assay components measured or calculated from the ATG_XSP1_multi-species_TRANS assay. It is designed to make measurements of mRNA induction, a form of inducible reporter, as detected with fluorescence intensity signals by Reverse transcription polymerase chain reaction (RT-PCR) and Capillary electrophoresis technology.The assay endpoint ATG_zfER2a_XSP1 was analyzed in the positive analysis fitting direction relative to DMSO as the negative control and baseline of activity. Using a type of inducible reporter, measures of mRNA for gain-of-signal activity can be used to understand the reporter gene at the transcription factor-level as they relate to the gene ER. Furthermore, this assay endpoint can be referred to as a primary readout, because this assay has produced multiple assay endpoints where this one serves a reporter gene function. To generalize the intended target to other relatable targets, this assay endpoint is annotated to the nuclear receptor intended target family, where the subfamily is steroidal.
# Human liver HepG2 cells are transiently transfected with multiple reporter transcription units (MRTUs) in 6-well plates using FuGene 6 reagent (Roche; 3 ml FuGene/1 mg DNA). The MRTU constructs are regulated by a cis-regulating element (promoter). […] A major difference between the CIS and TRANS system is that in CIS activities of endogenous TFs are measured, whereas the TRANS assay evaluates changes in activities of exogenous, chimeric NR-Gal4 proteins. […] At the end of 24 hour incubation, total RNA was isolated using TriZol reagent (Invitrogen). The isolated RNA is then reverse-transcribed using oligo(dT) primer and Mo-MLV reverse transcriptase (Invitrogen) with DNAse I (Ambion) treatment for 30 min. The one-tenth of the produced cDNA was amplified by PCR using Taq DNA polymerase (Invitrogen) and two reporter sequence-specific primers. The PCR products were fluorescently labeled by primer extension with 6-arboxyfluorescein (6-FAM) 5'-labeled reporter sequence-specific primer (2 min at 95 C, 20 s at 68 C and 10 min at 72 C) and these products were digested with 5U of HpaI (New England Biolabs) for 2h at 37 C. The fragments were purified using Qiaquick PCR columns (Qiagen), analyzed on an ABI 3130xL genetic analyzer (Applied Biosystems) with peak positions identified by using a set of X-rhodamine (ROX)-labeled MapMarker1000 molecular weight standards (BioVentures). The raw capillary electrophoresis data was processed using Attagraph software (Attagene).
SMILES,outcome,AC50
CCCCC(CC)CN1C(=O)C2C3C=CC(C3)C2C1=O (stereo unspecified),inactive,
Oc1ccc(C(c2ccc(O)cc2)C(Cl)(Cl)Cl)cc1,,106 nM (active)
C=CCOC(Cn1ccnc1)c1ccc(Cl)cc1Cl (stereo unspecified),inactive,
C#C[C@]1(O)CC[C@H]2[C@@H]3CCC4=CC(=O)CC[C@@H]4[C@H]3CC[C@@]21CC,inactive,349 nM (active)
O=C(c1ccc(O)cc1O)c1ccc(O)cc1O,,191 nM (active)
CC(C)CCCCCCc1ccc(O)cc1,inactive,
CCCCC(CC)COC(=O)c1ccccc1C(=O)O (stereo unspecified),inactive,
CC(C)(c1ccc(O)cc1)c1ccc(O)cc1,,680 nM (active)
CC1(C)C(C=C(Cl)Cl)C1C(=O)OCc1cccc(Oc2ccccc2)c1 (stereo unspecified),inactive,
CC(=O)S[C@@H]1CC2=CC(=O)CC[C@]2(C)[C@H]2CC[C@@]3(C)[C@@H](CC[C@@]34CCC(=O)O4)[C@H]12,inactive,
